# PubChem BioAssay AID504710 (Sanford-Burnham Center for Chemical Genomics, 2011)
# Values without a mark were called inactive. Active and inactive are the calls of the source.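 How the source made its calls: active means inhibition reaching about 16% in any single replicate (limit read from the data); inactive means the rest.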
# Molecular target: Hexokinase HKDC1 (Homo sapiens) (UniProt Q2TB90)
# Test: compounds lowering human HKDC1 activity – biochemical, single concentration, confirmation (AID 504710)
# Conditions: recombinant HKDC1, G6PDH/diaphorase/resazurin fluorescence; at 20 µM; hits give high values
# Hexokinase HKDC1 (Homo sapiens), sequence (Q2TB90 whole entry, looked up): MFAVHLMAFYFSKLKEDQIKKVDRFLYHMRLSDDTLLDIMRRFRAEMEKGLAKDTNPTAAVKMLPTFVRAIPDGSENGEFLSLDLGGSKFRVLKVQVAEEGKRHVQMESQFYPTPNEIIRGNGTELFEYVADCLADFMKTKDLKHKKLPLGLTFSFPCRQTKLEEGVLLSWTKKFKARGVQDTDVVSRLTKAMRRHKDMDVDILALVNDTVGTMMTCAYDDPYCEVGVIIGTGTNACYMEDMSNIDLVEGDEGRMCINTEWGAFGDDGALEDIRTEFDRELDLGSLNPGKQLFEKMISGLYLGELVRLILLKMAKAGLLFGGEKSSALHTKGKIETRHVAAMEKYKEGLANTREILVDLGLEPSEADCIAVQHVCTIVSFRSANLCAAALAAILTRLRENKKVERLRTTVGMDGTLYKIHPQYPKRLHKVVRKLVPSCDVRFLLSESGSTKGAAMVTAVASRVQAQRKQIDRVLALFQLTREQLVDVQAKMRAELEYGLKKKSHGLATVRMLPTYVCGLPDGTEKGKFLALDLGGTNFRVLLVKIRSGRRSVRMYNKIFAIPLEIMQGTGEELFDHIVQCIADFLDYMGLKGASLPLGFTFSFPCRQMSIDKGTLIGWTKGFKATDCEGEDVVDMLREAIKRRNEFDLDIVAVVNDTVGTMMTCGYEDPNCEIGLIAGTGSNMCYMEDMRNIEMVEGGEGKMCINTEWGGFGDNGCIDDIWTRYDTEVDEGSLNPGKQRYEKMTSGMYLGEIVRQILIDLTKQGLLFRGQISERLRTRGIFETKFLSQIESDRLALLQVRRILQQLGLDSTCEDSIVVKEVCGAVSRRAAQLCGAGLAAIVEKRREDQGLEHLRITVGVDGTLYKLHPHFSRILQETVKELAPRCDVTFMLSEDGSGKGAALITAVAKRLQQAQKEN
row,SMILES,inhibition
1,Cn1c(=O)c2c(nc(N/N=C/c3c(O)n(C4CCCCC4)c(=S)[nH]c3=O)n2C)n(C)c1=O,-49.5%
2,Nc1c(Br)cc2c3c(cccc13)-c1ccccc1-2,51.2% (active)
3,CCOC(=O)c1c(-n2c(C)cc(C=C3C(=O)NC(=S)NC3=O)c2C)sc2c1CCCC2,61% (active)
4,CC[C@H](C)/C=C(C)/C=C/C1=CC2=C(Cl)C(=O)[C@@](C)(OC(C)=O)C(=O)C2=CO1,45.8% (active)
5,O=c1c2ccccc2[se]n1-c1ccccc1,5.01% (active)
6,COC(=O)C[C@]1(C(=O)OC)CN(C#N)N(c2ccc(Cl)cc2)C12c1ccccc1-c1ccccc12,62.4% (active)
7,Cc1ccc2c(C)c3ccc4ccccc4c3c[n+]2c1,-65.5%
